# Unmarked numbers belong to inactive results.
# Compound: OC1CN(Cc2sccc12)C(=O)CCl
# Experiment: log2 ratio of Biotin-Ahx-Ub-VS probe labelling (compound/DMSO); higher = less target engagement, active = hit call of the paper (q ≤ 0.05, log2 ratio ≤ -1)
# Settings: compound concentration: 50uM; treatment time: 3 h
# Method: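 Round 2 competitive ABPP in HEK293T lysate. Purified HTC-D2B compounds were tested at 50 and 200 µM for 3 h, followed by Biotin-Ahx-Ub-VS enrichment and diaPASEF LC-MS/MS. Values are the average log2 ratio (compound/DMSO) from an unpaired t-test (n=3 treated, n=26 DMSO).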
# Chain of UniProt P51784 (P51784 whole entry): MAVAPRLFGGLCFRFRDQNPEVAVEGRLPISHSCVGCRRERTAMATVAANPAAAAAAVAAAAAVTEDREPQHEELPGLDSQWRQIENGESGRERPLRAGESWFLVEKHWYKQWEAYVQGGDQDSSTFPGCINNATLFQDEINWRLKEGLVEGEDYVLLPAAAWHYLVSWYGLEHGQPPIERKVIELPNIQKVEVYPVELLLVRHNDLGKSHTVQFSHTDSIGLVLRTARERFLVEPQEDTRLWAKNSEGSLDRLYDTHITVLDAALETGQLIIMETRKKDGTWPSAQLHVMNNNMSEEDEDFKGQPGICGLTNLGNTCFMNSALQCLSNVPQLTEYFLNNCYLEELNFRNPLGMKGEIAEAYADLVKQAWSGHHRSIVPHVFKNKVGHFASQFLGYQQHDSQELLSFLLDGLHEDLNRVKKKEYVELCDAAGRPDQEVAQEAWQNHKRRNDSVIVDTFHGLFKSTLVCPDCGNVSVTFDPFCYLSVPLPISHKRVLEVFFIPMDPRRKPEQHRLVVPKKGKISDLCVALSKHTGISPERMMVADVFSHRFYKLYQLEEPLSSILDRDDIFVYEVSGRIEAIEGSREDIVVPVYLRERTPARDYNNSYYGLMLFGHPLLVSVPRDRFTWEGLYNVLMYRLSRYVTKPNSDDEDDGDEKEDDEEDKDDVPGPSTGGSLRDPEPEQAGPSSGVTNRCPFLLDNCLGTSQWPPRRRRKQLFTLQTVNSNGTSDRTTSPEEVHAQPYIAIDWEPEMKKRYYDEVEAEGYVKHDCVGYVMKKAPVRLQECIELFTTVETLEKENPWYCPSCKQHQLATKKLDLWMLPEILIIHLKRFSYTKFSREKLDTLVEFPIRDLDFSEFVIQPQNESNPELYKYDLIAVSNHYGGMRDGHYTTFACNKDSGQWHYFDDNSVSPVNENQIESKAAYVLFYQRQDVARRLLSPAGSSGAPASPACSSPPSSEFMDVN
# Chain of UniProt Q93009 (Q93009 whole entry, looked up): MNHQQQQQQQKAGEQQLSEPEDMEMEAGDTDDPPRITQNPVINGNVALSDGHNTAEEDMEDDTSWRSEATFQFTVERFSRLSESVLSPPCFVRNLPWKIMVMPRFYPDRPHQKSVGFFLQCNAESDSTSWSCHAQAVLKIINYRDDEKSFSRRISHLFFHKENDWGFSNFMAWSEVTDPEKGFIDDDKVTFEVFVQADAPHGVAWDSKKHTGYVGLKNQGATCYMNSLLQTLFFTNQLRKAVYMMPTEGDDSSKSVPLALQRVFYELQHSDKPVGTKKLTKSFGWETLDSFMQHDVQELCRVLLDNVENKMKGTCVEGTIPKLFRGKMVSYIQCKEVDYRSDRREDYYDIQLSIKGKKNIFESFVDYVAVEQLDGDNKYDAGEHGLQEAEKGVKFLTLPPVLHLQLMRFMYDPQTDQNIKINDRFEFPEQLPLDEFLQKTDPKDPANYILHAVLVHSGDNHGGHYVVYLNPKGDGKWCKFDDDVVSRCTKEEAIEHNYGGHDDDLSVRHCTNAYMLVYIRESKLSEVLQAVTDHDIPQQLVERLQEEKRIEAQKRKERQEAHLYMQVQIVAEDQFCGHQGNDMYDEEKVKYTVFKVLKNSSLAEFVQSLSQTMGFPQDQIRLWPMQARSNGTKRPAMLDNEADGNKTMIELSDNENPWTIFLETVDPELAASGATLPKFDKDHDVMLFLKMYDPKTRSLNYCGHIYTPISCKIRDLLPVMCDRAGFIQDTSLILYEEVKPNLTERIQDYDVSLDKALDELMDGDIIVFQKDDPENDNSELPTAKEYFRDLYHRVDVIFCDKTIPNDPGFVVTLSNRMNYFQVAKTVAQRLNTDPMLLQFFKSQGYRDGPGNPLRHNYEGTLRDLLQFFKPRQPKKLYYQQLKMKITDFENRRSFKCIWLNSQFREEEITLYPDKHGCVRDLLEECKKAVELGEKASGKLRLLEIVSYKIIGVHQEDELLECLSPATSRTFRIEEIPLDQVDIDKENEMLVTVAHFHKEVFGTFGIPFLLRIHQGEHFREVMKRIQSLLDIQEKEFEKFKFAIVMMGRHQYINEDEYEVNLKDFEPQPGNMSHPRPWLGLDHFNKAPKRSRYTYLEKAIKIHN
# Chain of UniProt Q9UPT9 (Q9UPT9 whole entry): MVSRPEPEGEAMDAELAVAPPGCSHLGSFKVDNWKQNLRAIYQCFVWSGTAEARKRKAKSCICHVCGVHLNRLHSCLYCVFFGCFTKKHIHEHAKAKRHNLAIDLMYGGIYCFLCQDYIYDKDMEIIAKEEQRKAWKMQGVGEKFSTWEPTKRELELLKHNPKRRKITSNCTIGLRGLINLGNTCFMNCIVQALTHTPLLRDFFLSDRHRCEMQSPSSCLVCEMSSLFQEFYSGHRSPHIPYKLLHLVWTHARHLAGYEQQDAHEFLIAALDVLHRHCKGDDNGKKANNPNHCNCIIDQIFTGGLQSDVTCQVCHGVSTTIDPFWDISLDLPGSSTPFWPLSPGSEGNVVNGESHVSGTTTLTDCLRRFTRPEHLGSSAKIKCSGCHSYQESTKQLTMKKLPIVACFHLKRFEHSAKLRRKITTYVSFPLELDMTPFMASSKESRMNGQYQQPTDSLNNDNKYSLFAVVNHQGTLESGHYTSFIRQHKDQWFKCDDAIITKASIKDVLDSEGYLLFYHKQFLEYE
# Chain of UniProt Q9NP73 (Q9NP73 whole entry): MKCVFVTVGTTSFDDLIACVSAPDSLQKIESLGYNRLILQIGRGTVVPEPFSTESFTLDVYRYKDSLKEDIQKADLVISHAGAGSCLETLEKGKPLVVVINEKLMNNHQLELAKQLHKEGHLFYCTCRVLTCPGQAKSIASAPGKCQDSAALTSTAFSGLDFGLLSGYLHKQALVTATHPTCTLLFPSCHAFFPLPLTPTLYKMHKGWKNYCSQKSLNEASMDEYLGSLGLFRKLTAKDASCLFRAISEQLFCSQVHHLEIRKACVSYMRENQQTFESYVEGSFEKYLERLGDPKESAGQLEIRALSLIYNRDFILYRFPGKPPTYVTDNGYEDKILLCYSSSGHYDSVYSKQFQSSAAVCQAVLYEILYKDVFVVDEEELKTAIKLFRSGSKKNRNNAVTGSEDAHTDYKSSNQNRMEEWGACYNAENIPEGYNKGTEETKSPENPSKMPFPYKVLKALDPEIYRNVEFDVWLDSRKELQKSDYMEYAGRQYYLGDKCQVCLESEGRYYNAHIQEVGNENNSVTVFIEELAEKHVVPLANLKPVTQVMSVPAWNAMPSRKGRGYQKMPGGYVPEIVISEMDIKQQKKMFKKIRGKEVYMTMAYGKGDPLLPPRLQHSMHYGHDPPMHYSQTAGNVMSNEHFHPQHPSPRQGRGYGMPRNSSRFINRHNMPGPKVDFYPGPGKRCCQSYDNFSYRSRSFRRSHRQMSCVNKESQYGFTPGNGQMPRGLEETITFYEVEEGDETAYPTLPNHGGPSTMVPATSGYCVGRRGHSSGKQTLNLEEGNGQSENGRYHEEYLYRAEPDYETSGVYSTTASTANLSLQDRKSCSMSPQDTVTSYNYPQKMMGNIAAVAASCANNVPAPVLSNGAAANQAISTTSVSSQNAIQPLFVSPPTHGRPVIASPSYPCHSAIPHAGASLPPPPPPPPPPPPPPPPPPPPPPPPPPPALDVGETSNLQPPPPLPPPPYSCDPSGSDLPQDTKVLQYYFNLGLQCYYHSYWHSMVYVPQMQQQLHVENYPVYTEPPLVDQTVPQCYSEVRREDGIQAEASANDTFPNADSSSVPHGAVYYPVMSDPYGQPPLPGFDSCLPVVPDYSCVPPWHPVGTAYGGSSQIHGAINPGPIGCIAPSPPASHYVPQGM
# Chain of UniProt Q9P2H5 (Q9P2H5 whole entry): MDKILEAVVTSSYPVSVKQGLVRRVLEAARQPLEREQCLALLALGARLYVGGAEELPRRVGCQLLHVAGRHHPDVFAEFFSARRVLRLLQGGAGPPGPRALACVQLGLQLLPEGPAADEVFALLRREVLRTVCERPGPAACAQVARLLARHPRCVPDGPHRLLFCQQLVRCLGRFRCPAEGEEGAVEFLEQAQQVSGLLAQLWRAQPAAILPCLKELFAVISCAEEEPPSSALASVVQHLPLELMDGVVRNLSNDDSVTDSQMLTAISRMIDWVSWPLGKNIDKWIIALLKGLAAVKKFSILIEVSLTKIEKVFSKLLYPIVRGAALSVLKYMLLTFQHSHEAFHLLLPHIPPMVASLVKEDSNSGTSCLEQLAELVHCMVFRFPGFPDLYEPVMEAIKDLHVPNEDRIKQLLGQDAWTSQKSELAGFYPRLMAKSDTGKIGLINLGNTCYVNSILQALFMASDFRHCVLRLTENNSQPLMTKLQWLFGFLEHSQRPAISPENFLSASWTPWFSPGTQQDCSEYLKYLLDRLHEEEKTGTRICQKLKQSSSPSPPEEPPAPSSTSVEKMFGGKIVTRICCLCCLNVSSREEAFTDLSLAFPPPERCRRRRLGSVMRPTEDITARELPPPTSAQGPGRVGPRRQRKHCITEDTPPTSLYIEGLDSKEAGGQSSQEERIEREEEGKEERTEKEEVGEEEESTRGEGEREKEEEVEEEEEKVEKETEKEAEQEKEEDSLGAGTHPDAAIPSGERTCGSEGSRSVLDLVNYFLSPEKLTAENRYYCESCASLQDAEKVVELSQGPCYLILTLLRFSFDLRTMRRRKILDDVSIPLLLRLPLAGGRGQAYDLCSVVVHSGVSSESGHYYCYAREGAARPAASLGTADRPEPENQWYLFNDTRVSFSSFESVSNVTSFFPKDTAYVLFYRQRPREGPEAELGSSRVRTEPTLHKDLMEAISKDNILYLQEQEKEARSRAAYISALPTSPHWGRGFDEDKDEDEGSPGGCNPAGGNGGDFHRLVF
# Chain of UniProt Q92905 (Q92905 whole entry, looked up): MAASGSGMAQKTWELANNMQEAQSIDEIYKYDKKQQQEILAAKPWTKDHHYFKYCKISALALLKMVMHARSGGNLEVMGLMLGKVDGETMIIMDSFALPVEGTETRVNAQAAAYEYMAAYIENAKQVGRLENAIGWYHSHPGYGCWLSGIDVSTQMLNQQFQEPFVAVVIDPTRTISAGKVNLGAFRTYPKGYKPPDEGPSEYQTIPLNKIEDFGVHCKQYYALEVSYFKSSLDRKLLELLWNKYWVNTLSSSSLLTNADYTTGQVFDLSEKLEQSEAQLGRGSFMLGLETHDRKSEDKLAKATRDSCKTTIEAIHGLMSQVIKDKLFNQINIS
row,Target,log2 ratio of Biotin-Ahx-Ub-VS probe labelling
1,ALG13 (UniProt Q9NP73),0.00409
2,ATXN3 (UniProt P54252),-0.216
3,USP54 (UniProt Q70EL1),0.561
4,USP7 (UniProt Q93009),-0.155
5,USP16 (UniProt Q9Y5T5),-0.903
6,USP36 (UniProt Q9P275),-0.243
7,USP39 (UniProt Q53GS9),-0.0158
8,USP22 (UniProt Q9UPT9),0.0108
9,USP34 (UniProt Q70CQ2),-0.156
10,COPS5 (UniProt Q92905),0.136
11,UniProt Q9P2H5,-0.029
12,UniProt Q8TE49,-1.87 (active)
13,UCHL1 (UniProt P09936),-0.248
14,USP42 (UniProt Q9H9J4),-0.224
15,UniProt P51784,0.0374
16,OTUD4 (UniProt Q01804),-0.695
17,UCHL3 (UniProt P15374),-0.332
18,BAP1 (UniProt Q92560),-0.416
19,OTUB1 (UniProt Q96FW1),0.196
20,USP24 (UniProt Q9UPU5),-0.165

# Same assay, conditions: compound concentration: 200uM; treatment time: 3 h
row,Target,log2 ratio of Biotin-Ahx-Ub-VS probe labelling
1,ALG13 (UniProt Q9NP73),-0.0817
2,ATXN3 (UniProt P54252),-0.0796
3,USP54 (UniProt Q70EL1),-0.559
4,USP7 (UniProt Q93009),-0.426
5,USP16 (UniProt Q9Y5T5),-0.0352
6,USP36 (UniProt Q9P275),-0.0665
7,USP39 (UniProt Q53GS9),0.0541
8,USP22 (UniProt Q9UPT9),-0.267
9,USP34 (UniProt Q70CQ2),-0.0909
10,COPS5 (UniProt Q92905),-0.0875
11,UniProt Q9P2H5,-0.0467
12,UniProt Q8TE49,-2.68 (active)
13,UCHL1 (UniProt P09936),-0.0486
14,USP42 (UniProt Q9H9J4),0.0756
15,UniProt P51784,-0.0603
16,OTUD4 (UniProt Q01804),-1.48 (active)
17,UCHL3 (UniProt P15374),-0.337
18,BAP1 (UniProt Q92560),-0.818
19,OTUB1 (UniProt Q96FW1),-0.0449
20,USP24 (UniProt Q9UPU5),-0.557

# — the supplement of paper PMC11732987, “Enantioselective OTUD7B fragment discovery through chemoproteomics screening and high-throughput optimisation” (Communications Chemistry, 2025)
